# Article PMC4552634, “A New Set of Chemical Starting Points with Plasmodium falciparum Transmission-Blocking Potential for Antimalarial Drug Discovery” (PLoS ONE, 2015)
# About 3,200 (25%) of roughly 13,000 compounds showed an effect of 50% or more. Some of the results follow.
# Test system: P. falciparum stage V gametocytes
# Design: BacTiter-Glo ATP luminescence viability of purified stage V gametocytes in 384-well plates, per cent inhibition versus DMSO
# Conditions: 48 h, 5 µM; inhibitor
row,SMILES,% Inhibition [%]
1,O=C(NCCCCN1CCC(c2ccc3ccccc3c2O)CC1)c1ccc(-c2ccc(Cl)cc2)cc1 [TCMDC-138663],108.9
2,CC(C)(C)OC(=O)C1CCCN(Cc2ccc(-c3cccc(-c4nc5ccccc5[nH]4)c3)cc2)C1.O=C(O)C(F)(F)F (centres unmarked) [TCMDC-132560],11.65
3,CSCCC(C(=O)O)N1C(=O)c2ccccc2C1=O (centres unmarked) [TCMDC-125514],-25.71
4,COc1ccc(-c2cc3ncnc(N4CCN(CCN5CCCC5)CC4)c3s2)cc1 [TCMDC-125055],-2.838
5,O=C(CN1CCC2(CCC1=O)CC(=O)c1ccccc1O2)NCCN1CCOCC1 (centres unmarked) [TCMDC-133148],11.41
6,CC(C)CNC(=O)c1cncc(-c2ccc(CNC3Cc4ccccc4C3)cc2)c1 [TCMDC-134241],-1.576
7,COc1nc(Nc2cccc(C)c2)nc(OC)n1 [TCMDC-124204],-12.01
8,Cc1cc(CN2CCC(Nc3ncc(-c4ccsc4)c4nc(C(F)(F)F)ccc34)CC2)no1 [TCMDC-125306],66.69
9,OC(CNCc1cccc(Oc2ccc(Cl)cc2)c1)c1cc(C(F)(F)F)cc(C(F)(F)F)c1 (centres unmarked) [TCMDC-140302],49.58
10,COc1cc2nc(-c3ccccc3)nc(N3CCN(CC(=O)N4CCCC4)CC3)c2cc1OC [TCMDC-125097],-15.61
11,OC(c1ccccc1)C1CN(Cc2ccccc2)CCC1(O)c1ccccc1 (centres unmarked) [TCMDC-125518],-9.589
12,O=C(Nc1ccc(C(=O)Oc2cccc3ccccc23)cc1)N[C@@H](Cc1ccc(O)cc1)C(=O)NC1CCN(Cc2ccc(O)cc2)C1 (some centres unmarked) [TCMDC-135360],-40.07
13,COc1cc2nc(N3CCC(CNC(=O)c4cc5ccccc5s4)CC3)nc(N)c2cc1OC [TCMDC-138189],0.3187
14,CC(C)NCc1ccc(-c2ccc(CN3CCCC(c4ccccc4)C3)cc2)c(C(=O)NCC2CCCCC2)c1 (stereo not drawn) [TCMDC-134699],33.35
15,CCC(=O)c1c(C)n(-c2ncnc3c2nc(C)n3-c2ccc(C)cc2C)c2ccccc12 [TCMDC-136513],51.77
16,CC(=O)Nc1ncc(C(=O)Nc2cccc(-c3ccc(-c4nc5ccc(C(F)(F)F)cc5[nH]4)cc3)c2)s1 [TCMDC-136921],-28
17,C=Cc1ccccc1C1(O)CCN(CCCCNC(=O)c2ccc(-c3ccc(C#N)cc3)cc2)CC1 [TCMDC-135786],28.95
18,Fc1ccc2nc(-c3ccc(-c4cccc(CN5CCCCC5)c4)cc3)[nH]c2c1 [TCMDC-133896],-18.48
19,Cc1ccc(S(=O)(=O)N(CCCNCc2cccc(O)c2)c2ccccc2)cc1 [TCMDC-138022],66.9
20,COc1ccc(CNC(=O)Nc2cc3cc(-c4ccc(CN(C)C)cc4)ccc3n3c(C)nnc23)cc1 [TCMDC-136719],118
21,Cc1cc(N2CCCC2)nc(Nc2ccc(NC(=O)C3CCCC3)cc2)n1 [TCMDC-124964],-12.42
22,CC(C)c1ccc(OCC(O)CN(CCN2CCOCC2)C(=O)Nc2ccc(Br)cc2)cc1 (centres unmarked) [TCMDC-141492],-0.3608
23,Cc1nc(N=C(N)N)nc2ccc(C(C)(C)C)cc12 [TCMDC-137936],-23.7
24,CNCCNCc1cccc(-c2cccc(-c3nc4ccc(C(F)(F)F)cc4[nH]3)c2)c1 [TCMDC-132827],52.85
25,CO/C(=C\C=C\c1cc2cc(Cl)ccc2[nH]1)C(=O)NCCCN1CCN(c2cc(Cl)ccc2OC)CC1 [TCMDC-139242],50.82

row,SMILES,% Inhibition [%]
1,CN1CCC(Oc2ccc(NC(=O)c3ccc4c(=O)n(Cc5ccccc5)cnc4c3)cc2Cl)CC1 [TCMDC-132373],-13.59
2,Cc1ccc(CON2C(N)=NC(N)=NC2(C)C)cc1C [TCMDC-131660],9.174
3,Br.CC[C@H]1CN2CCc3cc(OC)c(OC)cc3[C@@H]2C[C@@H]1CC1=NCCc2c1[nH]c1ccc(OCc3ccccc3)cc21 [TCMDC-137627],69.01
4,CCCOc1cccc(C(=O)N[C@@H](Cc2ccccc2)[C@H](O)CNCc2cccc(OC)c2)c1 [TCMDC-136707],12.44
5,Oc1ccc(Cl)cc1CN1CCC(CCOC(c2ccccc2)c2ccc(Cl)cc2)CC1 (stereo not drawn) [TCMDC-136035],13.31
6,CC(C)c1sc(N2CCN(C)CC2)nc1C(=O)NCCc1ccc(Br)cc1 [TCMDC-134294],2.102
7,O=C1CN(C(=O)CCC2CCCC2)C(c2ccc(F)cc2)c2cc(F)ccc2N1 (centres unmarked) [TCMDC-124463],-48.27
8,O=C(Cn1c(CCc2cccc(F)c2F)cc(=O)c2ccccc21)N(Cc1ccc(-c2ccc(C(F)(F)F)cc2)cc1)C1CCN(CCN2CCOCC2)CC1 [TCMDC-136026],47.65
9,O=C(N[C@@H](CC1CCCCC1)C(=O)NCCN1CCCCC1)c1ccc(O)c(-c2ccc(Cl)c(Cl)c2)c1 [TCMDC-140862],10.77
10,COc1ccc(CCNCCCCCCNCCc2ccccc2Cl)cc1OC [TCMDC-131273],87.94
11,COc1ccc(-n2nc(C(=O)NCc3ccccc3OC)c3ccccc3c2=O)cc1 [TCMDC-125443],-5.134
12,Cc1ncccc1C(=O)Nc1ccc(-c2cccc(-c3nc4c(C)cccc4[nH]3)c2)cc1 [TCMDC-136862],-37.31
13,O=C(NCc1ccc(Cl)c(Cl)c1)c1ccc(-c2nc3ccc(Cl)cc3[nH]2)cc1 [TCMDC-140441],19.73
14,Clc1ccc2nnc(-c3c(Cl)cccc3Cl)n2n1 [TCMDC-124489],23.9
15,O=C(Nc1ccccc1O)c1ccc(S(=O)(=O)c2ccc(Cl)cc2)cc1 [TCMDC-123689],47.63
16,CC(=O)c1ccc2nc[nH]c(=O)c2c1 [TCMDC-138172],115.1
17,CCc1ccc(CN2CCC(C(=O)Nc3ccc(-c4nc5ccccc5[nH]4)cc3)CC2)o1 [TCMDC-124686],-27.59
18,Cn1nccc1C(=O)NCCNCc1ccc(-c2cccc(-c3nc4ccccc4[nH]3)c2)cc1.O=C(O)C(F)(F)F [TCMDC-132562],-0.1444
19,CS(=O)(=O)N(c1ccccc1)c1cc(C(=O)N[C@@H](Cc2ccccc2)[C@H](O)CNC2CCCCC2)cc(N2CCCC2=O)c1 [TCMDC-138850],25.67
20,Oc1cc(Nc2ccnc3cc(I)ccc23)c(F)cc1Cl [TCMDC-138386],-3.325
21,O=c1ccc2ccc(O)c(O)c2o1 [TCMDC-125839],-8.739
22,NC1CCCN(Cc2ccc(-c3ccc(-c4nc5ccccc5[nH]4)s3)cc2)C1 (stereo not drawn) [TCMDC-133849],41.97
23,COc1ccc(-c2cnc(NCc3ccccc3)nc2)cc1CNC1CCN(C)CC1 [TCMDC-134121],34.84
24,CCc1ccc(-n2cc(C(=O)c3cc(Br)ccc3O)cc(C#N)c2=O)cc1 [TCMDC-125186],9.775
25,CN(c1ccc(NC(=O)Nc2cc(C(C)(C)C)on2)cc1)c1ccnc(NCCOC(=O)Nc2cc(C(C)(C)C)on2)n1 [TCMDC-141707],55.26

row,SMILES,% Inhibition [%]
1,Cc1cc2nc(-c3cccc(C(=O)NC4CCN(Cc5ccccc5)CC4)c3)[nH]c2cc1C [TCMDC-140424],75.94
2,CCCCCCNc1cc(C)nc(/N=C(\N)Nc2cccc(C(F)(F)F)c2)n1 [TCMDC-138510],79.07
3,Oc1cc2c(cc1CN1CCN(Cc3ccccc3F)CC1)CCC2 [TCMDC-125013],-13.06
4,CC(=O)c1c[nH]c2ccc(/C=C/C(=O)NC3CCC(CCN4CCc5ccc(C#N)cc5CC4)CC3)cc12 (stereo not drawn) [TCMDC-139781],8.041
5,O=C(N[C@H](CC1CCCCC1)C(=O)NC1CCCc2ccccc21)c1ccc(O)c(-c2cccc([N+](=O)[O-])c2)c1 (some centres unmarked) [TCMDC-140799],21.9
6,O=C(Nc1cccc(C(F)(F)F)c1)Nc1nc2ccc([N+](=O)[O-])cc2s1 [TCMDC-123631],27.05
7,O=C(Nc1ccc(I)cc1)N1CCc2sccc2C1CN1CCCCC1 (centres unmarked) [TCMDC-136648],-39.22
8,CC1CN(Cc2ccc(-c3cccc(-c4nc5ccc(F)cc5[nH]4)c3)cc2)CC(C)O1 (stereo not drawn) [TCMDC-133813],-17.46
9,CN(C)CCNc1cc(-c2ccc3ccccc3c2)nc2ccccc12 [TCMDC-124260],3.28
10,O=C(/C=C/c1ccc(Cl)c(Cl)c1)NCCCCCN1CCCN(C(=O)Nc2ccc([N+](=O)[O-])cc2)CC1 [TCMDC-135754],-58.55
11,CCN(CC)C(C)(C)CN(Cc1ccc(-c2ccc(C(F)(F)F)cc2)cc1)C(=O)Cn1c(CCc2cccc(F)c2F)nc(=O)c2ccccc21 [TCMDC-141049],64.05
12,Cc1cccc(OCC(=O)Nc2cccc(NC(=O)COc3cccc(C)c3)n2)c1 [TCMDC-123837],22.25
13,CN1CCCC1CNS(=O)(=O)c1ccc(C(=O)NCC2CC2)cc1 (centres unmarked) [TCMDC-133683],0.07982
14,COc1c(C2CCN(CCCCNC(=O)c3ccc(-c4ccc(C#N)cc4)cc3)CC2)ccc2c1C(C)(C)CCC2(C)C [TCMDC-135481],92.96
15,CC(C)CNc1c2c(nc3cnn(-c4c5c(nc6cn[nH]c46)CCCC5)c13)CCCC2 [TCMDC-131555],-4.273
16,Fc1cc(Cl)ccc1Nc1ccnc2cc(-c3ccc(CN4CCNCC4)o3)ccc12 [TCMDC-138394],83.09
17,CC(C)(C)c1ccc(CN2CCC(CNC(=O)c3cc(-c4ccccc4F)cs3)C2)cc1 (centres unmarked) [TCMDC-134443],104.8
18,COCCCC1C(=O)OC2CCCC21 (stereo not drawn) [TCMDC-131981],9.495
19,CC(C)C[C@H](NC(=O)c1cc2ccccc2s1)C(=O)N[C@H]1CCN(Cc2ccc(OC[C@@H]3CCCN3C)c(Cl)c2)C1 [TCMDC-140292],28.24
20,CCc1cc(NC(=O)Nc2ccnc3ccccc23)ccc1OC [TCMDC-139354],1.366
21,Cc1cccc2nc(-c3cccc(-c4cccc(C(=O)NCCc5cn(C)cn5)c4)c3)[nH]c12 [TCMDC-132494],-97.59
22,CCCCCN1C(=O)N(c2ccc(Cl)c(Cl)c2)C(N(O)C(=O)Nc2ccc(Cl)c(Cl)c2)C1(C)C (stereo not drawn) [TCMDC-124134],67.16
23,CN(Cc1cc(C(F)(F)F)cc(C(F)(F)F)c1)C(=O)C(Cc1ccc(F)cc1)C1CCCNC1 (centres unmarked) [TCMDC-138909],92.9
24,CCCCCCCC1CC(CC(=O)Nc2ccnc3ccc(OC)cc23)CN1C(=O)OC(C)(C)C (centres unmarked) [TCMDC-139304],29.24
